The target of experiment [1] is Fructose-bisphosphate aldolase (Giardia intestinalis (strain ATCC 50803 / WB clone C6)) (UniProt A8B2U2). Kind of experiment: qHTS Assay for Inhibitors of Fructose-1,6-bisphosphate Aldolase from Giardia Lamblia: Primary screen confirmation (AID 2787).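 Further: aldolase product measured through coupled diaphorase step turning resazurin into fluorescent resorufin; series mostly up to about 58 µM; nearly all actives have a fitted effect of over 45% in size.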 In short, it runs like this:
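FBPA (40 nM in enzyme reagent, with 30 uM ZnCl2) was preincubated 10 min at RT with compound up to 57.5 uM final. Substrate plus coupled detection system was then added, and fluorescence (525/598 nm) was read after 20 min at RT.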
In general terms: qHTS replaces the single test concentration by a dilution series.

Experiment [2] in a line: qHTS Assay for Inhibitors of Fructose-1,6-bisphosphate Aldolase from Giardia Lamblia: Coupling assay counterscreen confirmation (AID 2795). Further: nearly all actives have a fitted effect of over 55% in size. An outline of the steps: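 Counterscreen, no aldolase: coupling enzyme reagent + cpd (up to 57.5 uM final), 10 min RT; add substrate + coupling system + AmpLite Red, 20 min RT; fluorescence ex 525/em 598 nm.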

The list shows a part of the results. Inconclusive results are not listed. Values without a mark were called inactive. Calls of active or inactive are those of the source. The call rests on the fitted dose curve; in most records, active means well fitted inhibition curve with a large enough effect; inconclusive means small, poorly fitted or top-dose-only effect; inactive means flat fitted curve, though single readings scatter.

Fructose-bisphosphate aldolase (Giardia intestinalis (strain ATCC 50803 / WB clone C6)), sequence (A8B2U2 whole entry, looked up): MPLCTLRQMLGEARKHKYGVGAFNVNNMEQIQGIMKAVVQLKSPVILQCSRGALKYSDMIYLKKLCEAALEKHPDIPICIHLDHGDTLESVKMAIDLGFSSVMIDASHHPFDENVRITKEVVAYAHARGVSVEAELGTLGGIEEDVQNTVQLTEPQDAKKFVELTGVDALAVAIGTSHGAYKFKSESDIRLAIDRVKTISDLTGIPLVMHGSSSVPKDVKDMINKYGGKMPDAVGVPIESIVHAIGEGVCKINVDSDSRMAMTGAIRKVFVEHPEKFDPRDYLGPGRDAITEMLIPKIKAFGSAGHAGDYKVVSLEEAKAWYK

For `C/C(=N\NC(N)=S)c1cccnc1`, the compound was called inactive in experiment [1] and in experiment [2].

Source of the values: PubChem BioAssay (NCATS).
